Assay outcomes as filed in PubChem BioAssay.
This is a sample that favours compounds with a hit; in the whole collection about 2.7% have one here.
PAFAH1B3 FP inh: PAFAH1B3 (human) inhibition | Q15102 | recombinant PAFAH1B3, FP-rhodamine probe, fluorescence polarization | inhibition, % at 3.39 µM | actives 0.28% (n = 340,000) | AID 492972;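 active means inhibition above the screen-wide average of all tested compounds plus 3 SD, cut at about 25% in these data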
Target sequence (Q15102 whole entry, looked up): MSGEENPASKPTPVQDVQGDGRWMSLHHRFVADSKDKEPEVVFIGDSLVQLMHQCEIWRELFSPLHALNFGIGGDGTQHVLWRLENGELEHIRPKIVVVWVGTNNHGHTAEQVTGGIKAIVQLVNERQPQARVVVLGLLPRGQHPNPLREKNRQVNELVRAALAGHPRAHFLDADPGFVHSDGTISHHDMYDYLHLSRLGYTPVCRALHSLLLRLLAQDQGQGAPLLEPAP
pPAFAH inh: pPAFAH (human) enzyme inhibition | Q13093 | recombinant pPAFAH, FP-rhodamine probe fluorescence polarization | actives 1.5% (n = 330,000) | inhibition, % at 3.39 µM;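 active means inhibition above the mean inhibition across the screen plus 3 SD, cut at about 25% in these data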;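 further: inhibitors block binding of the rhodamine activity-based probe so polarization drops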
Target sequence (Q13093 whole entry, looked up): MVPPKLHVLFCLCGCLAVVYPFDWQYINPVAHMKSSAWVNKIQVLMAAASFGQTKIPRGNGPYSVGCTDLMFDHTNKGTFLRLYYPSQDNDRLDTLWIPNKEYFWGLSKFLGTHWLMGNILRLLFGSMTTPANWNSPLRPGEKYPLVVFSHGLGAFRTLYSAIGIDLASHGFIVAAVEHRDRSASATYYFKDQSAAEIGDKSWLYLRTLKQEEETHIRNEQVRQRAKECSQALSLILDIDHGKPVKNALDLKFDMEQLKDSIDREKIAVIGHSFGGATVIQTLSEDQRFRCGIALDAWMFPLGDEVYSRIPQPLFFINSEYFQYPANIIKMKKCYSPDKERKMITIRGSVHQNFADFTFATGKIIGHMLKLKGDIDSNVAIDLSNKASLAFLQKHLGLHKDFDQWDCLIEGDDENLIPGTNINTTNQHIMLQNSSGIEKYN
PAFAH1B2 inh: inhibitors of human PAFAH1B2; P68402; recombinant PAFAH1B2, FP-rhodamine activity probe, fluorescence polarization; inhibition, % at 3.39 µM; actives 1.2% (n = 340,000);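 active means inhibition above the mean of all tested compounds plus 3 SD, cut at about 24% in these data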
PAFAH2 FP inh: inhibitors of human PAFAH2; Q99487; recombinant PAFAH2, FP-rhodamine activity probe, fluorescence polarization; inhibition, % at 3.39 µM; actives 0.99% (n = 340,000); AID 492956;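 active means inhibition above the mean over all tested compounds plus 3 SD, cut at about 30% in these data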;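 further: inhibitors block probe labeling of enzyme so polarization drops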
TCR-CD3 inh: human TCR-CD3 binding inhibition. TAMRA-labeled TCR probe fluorescence, biochemical. inhibition, % at 9.4 µM. actives 0.37% (n = 360,000);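 further: recombinant mutant TCR 2C K166C tagged with TAMRA read by polarization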
BSA probe FL: counter-screen for TCR-CD3 interaction inhibitors: BSA probe; shares compounds with TCR-CD3 inh; TAMRA-labeled BSA probe fluorescence counterscreen; inhibition, % at 9.4 µM; actives 10% (n = 1,200); in the data active means inhibition above about 23%
TCR-CD3 conf: TCR-CD3 interaction inhibition, confirmation. TAMRA-labeled TCR probe fluorescence binding assay. inhibition, % at 9.4 µM. shares compounds with TCR-CD3 inh. AID 652036. actives 48% (n = 1,200)
Each line names hits and unclear results; the compound was inactive in the other large screens (follow-up assays come after a bar, where shown); ! = a repeat was not active. Unless noted, no stated cut-off is given here; in the data, active means inhibition above about 19%; inactive means the rest.

Cc1nn(CC(=O)NCCCN2CCC(N3CCCCC3)CC2)c(=O)c2cc(-c3ccccc3)nn12	none
Cc1noc(NC(=O)c2ccc(F)cc2)c1C#N	none
CC(=O)Oc1ccc2occ(/C=N/c3cc(=O)[nH]c(=S)[nH]3)c(=O)c2c1	TCR-CD3 inh 19 | BSA probe FL inactive | TCR-CD3 conf inactive
O=C(NC(=S)NNC(=O)c1cccs1)c1ccccc1	TCR-CD3 inh 22 | BSA probe FL inactive | TCR-CD3 conf 25
O=C(NN=Cc1c(O)ccc2ccccc12)c1ccncc1	none (no result: pPAFAH inh)
Cc1cc(C)c(-c2cc(NC(=O)COC(=O)c3ccc(C#N)cc3)n(-c3ccccc3)n2)cc1C	none
CCOc1cc2c(cc1/C=C(/C#N)c1ccc(C(=O)O)cc1)OCO2	none
CNC(=S)N/N=C/c1cc(Br)cc(Br)c1O	TCR-CD3 inh 40.4 | BSA probe FL inactive | TCR-CD3 conf 36.2
Cc1ccc(Cc2c(-c3cccc(Br)c3)nc3ccc(C)cn23)cc1	TCR-CD3 inh 77 (no result: PAFAH1B3 FP inh, pPAFAH inh, PAFAH1B2 inh, PAFAH2 FP inh) | BSA probe FL inactive | TCR-CD3 conf inactive
O=C1c2nccnc2C(=O)N1Cc1ccccc1	none (no result: pPAFAH inh)
COc1ccc(CC(=O)OCC(=O)Nc2cc(S(=O)(=O)N3CCOCC3)ccc2N2CCCC2)cc1	none
Cc1sc2nc[nH]c(=O)c2c1-c1ccc(Cl)cc1	none
COc1cc(OC)c(N(C)S(=O)(=O)c2cccc(C(=O)Nc3nnc(C4CC4)s3)c2)cc1Cl	TCR-CD3 inh 21 | BSA probe FL inactive | TCR-CD3 conf inactive
O=C(NNC(=O)c1ccc2ccccc2c1O)c1ccccc1Cl	TCR-CD3 inh 29 | BSA probe FL inactive | TCR-CD3 conf 35
CN1CCN(C(=O)c2cc3c(c(-c4cccc(-c5cccnc5)c4)n2)[C@@H](CCO)N(C(=O)CC2CC2)C3)CC1	TCR-CD3 inh 25.1 (no result: PAFAH1B3 FP inh, pPAFAH inh, PAFAH1B2 inh, PAFAH2 FP inh) | BSA probe FL inactive | TCR-CD3 conf inactive
O=C1[C@H](Cc2ccccc2)NCC=CC[C@H](c2ccc(Cl)cc2)N1Cc1ccc(Cl)cc1	none (no result: pPAFAH inh)
CC1=NN(c2ccccc2)C(=O)C1C=Nc1ccc(N(C)C)cc1 (stereo unspecified)	pPAFAH inh 34.1, TCR-CD3 inh 23.0 (no result: PAFAH1B3 FP inh, PAFAH1B2 inh, PAFAH2 FP inh) | BSA probe FL inactive | TCR-CD3 conf inactive
Oc1ccc(/C=C/c2nc(-c3ccccc3O)n(-c3ccccc3)n2)cc1	TCR-CD3 inh 46.4 | BSA probe FL inactive | TCR-CD3 conf inactive
CCOC(=O)c1ccccc1NC(=O)COC(=O)c1ccc(C)c(S(=O)(=O)N2CCOCC2)c1	none
CCN(CC)c1ccc(NC(=O)COc2ccccc2C#N)cc1S(=O)(=O)Nc1ccccc1OC	TCR-CD3 inh 21 | BSA probe FL inactive | TCR-CD3 conf inactive
O=C(N/N=C/c1cccc([N+](=O)[O-])c1)c1ccc(COc2ccccc2-c2ccccc2)cc1	TCR-CD3 inh 50 | BSA probe FL inactive | TCR-CD3 conf 50
COc1cc(C(=O)Oc2ccc(Br)cc2C(=S)N2CCOCC2)cc(OC)c1OC	none
Cc1coc2cc3oc(=O)c(CCC(=O)NCC(=O)O)c(C)c3cc12	none (no result: pPAFAH inh)
Cc1ccc(C)n1-c1cc([N+](=O)[O-])ccc1-n1ccnc1	none (no result: PAFAH1B3 FP inh, PAFAH1B2 inh, PAFAH2 FP inh)
CCSC1=C(C#N)C(c2ccc(C)o2)CC(=O)N1 (stereo unspecified)	none
O=C(CC1CCCC1)NNC(=O)c1ccccc1O	TCR-CD3 inh 29 (no result: PAFAH1B3 FP inh, pPAFAH inh, PAFAH1B2 inh, PAFAH2 FP inh) | BSA probe FL inactive | TCR-CD3 conf 23
CC(C)c1ccc(C(C)NC(=O)C2CCCC2)cc1 (stereo unspecified)	none
F[B-](F)(F)COCc1ccccc1C#Cc1ccccc1	none (no result: PAFAH1B3 FP inh, pPAFAH inh, PAFAH1B2 inh, PAFAH2 FP inh)
O=C(N/N=C/c1ccc(O)cc1)c1ccncc1	none
Cc1cc(C)c2c(N)c(C(=O)NN)sc2n1	TCR-CD3 inh 38 | BSA probe FL inactive | TCR-CD3 conf 29
Cc1ccc2nc(-c3cccc(Br)c3)c(Cc3ccccc3)n2c1	TCR-CD3 inh 114 (no result: PAFAH1B3 FP inh, pPAFAH inh, PAFAH1B2 inh, PAFAH2 FP inh) | BSA probe FL inactive | TCR-CD3 conf inactive
CS(=O)(=O)N1Cc2cc(C(=O)NCC3CC3)nc(-c3cccc(-c4cccnc4)c3)c2[C@H]1CCO	none (no result: PAFAH1B3 FP inh, pPAFAH inh, PAFAH1B2 inh, PAFAH2 FP inh)
CCOC(=O)CS(=O)(=O)c1nc(-c2ccccc2)cc(C(F)(F)F)n1	TCR-CD3 inh 22.3 | BSA probe FL inactive | TCR-CD3 conf inactive
O=C(NNC(=O)c1cccc2ccccc12)c1ccc(Cl)cc1Cl	none (no result: pPAFAH inh)
COc1ccc(C2CC(c3cccc(Cl)c3)=NN2c2ccc(S(N)(=O)=O)cc2)cc1 (stereo unspecified)	none
CCN1CCN(Cc2ccc(NC(=O)c3ccc(C)c(NC(=O)c4cc(-c5ccc(Br)cc5)n[nH]4)c3)cc2C(F)(F)F)CC1	TCR-CD3 inh 26 | BSA probe FL inactive | TCR-CD3 conf inactive
Cc1ccc(C(=O)Nc2cccc([N+](=O)[O-])c2)cc1S(=O)(=O)Nc1ccc(NC(=O)c2ccccc2)cc1	TCR-CD3 inh 29.9 | BSA probe FL inactive | TCR-CD3 conf 23.2
CCc1ccc(N2CC(C(=O)N/N=C/c3cc([N+](=O)[O-])ccc3O)CC2=O)cc1 (stereo unspecified)	TCR-CD3 inh 31.2 (no result: PAFAH1B3 FP inh, PAFAH1B2 inh, PAFAH2 FP inh) | BSA probe FL inactive | TCR-CD3 conf 26.3
CC(C)CNC(=O)C1(C)CCCN1C(=O)Cc1cccc2ccccc12 (stereo unspecified)	none (no result: PAFAH1B3 FP inh, pPAFAH inh, PAFAH1B2 inh, PAFAH2 FP inh)
Cc1nc(NC(=O)COC(=O)CCc2ccccc2)c(Cl)cc1Cl	none
COC(=O)C1(C(=O)OC)c2ncccc2N(S(=O)(=O)c2ccc(C)cc2)C1CC(=O)c1ccccc1 (stereo unspecified)	none (no result: PAFAH1B3 FP inh, pPAFAH inh, PAFAH1B2 inh, PAFAH2 FP inh)
Fc1ccc(-[n+]2nc(Nc3ccccc3)sc2-c2ccc(OCc3ccccc3)cc2)cc1	none
COc1cc([N+](=O)[O-])cc(/C=N/NC(=O)c2cc(C)nc3ccccc23)c1O	TCR-CD3 inh 24 | BSA probe FL inactive | TCR-CD3 conf 23
COc1ccc(C)cc1N=Nc1ccc(O)c2ncccc12	none (no result: pPAFAH inh)
CCC(C)Sc1cccc(-c2nc3cc(C)ccn3c2NC2CCCCC2)c1 (stereo unspecified)	TCR-CD3 inh 24.6! | BSA probe FL inactive | TCR-CD3 conf inactive
Cn1cc(C(=O)N/N=C/c2c(O)ccc3ccccc23)ccc1=O	TCR-CD3 inh 38 | BSA probe FL inactive | TCR-CD3 conf 24
N#Cc1ccc(OCC(=O)OCC(=O)c2ccccc2)cc1	none
C/C(=N\NC(=O)c1ccc(N2CCCC2=O)cc1)c1ccc(O)cc1O	TCR-CD3 inh 24 | BSA probe FL inactive | TCR-CD3 conf inactive
CCOC(=O)C1CCCN(S(=O)(=O)c2cc3c4c(c2)CCN4C(=O)CC3)C1 (stereo unspecified)	none
O=C1CC(N(CCc2ccccc2)C(=S)Nc2ccccc2)C(=O)N1c1ccc(Br)cc1 (stereo unspecified)	TCR-CD3 inh 24.1 | BSA probe FL inactive | TCR-CD3 conf inactive
